# Experimental data as given in PubChem BioAssay.
# Activity calls are given as the source filed them.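 How the source made its calls, unless noted: active means normalized viability below 100% at a tested concentration; inactive means the rest.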
# What was measured:
# [1] = survival rescue of mitochondrial mutant cells in low glucose, primary screen, MELAS cybrids, Rieske KO mouse fibroblasts, CellTiter-Glo (AID 1508586;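 active means mean z-score across replicates of 1.96 or higher in either the MELAS or the Rieske mutant cell line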;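 further: z relative to plate mean and SD of compound and empty wells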)
# [2] = viability rescue of complex I mutant cybrids, primary screen, cell-based, galactose medium, ATP luminescence (AID 1645843;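 active means z-score of at least 1.8 in each of two replicates, scored against plate mean and spread of sample wells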;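 further: positive z means more ATP and so rescue of galactose-driven cybrid death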); conditions: complex I mutant cybrid cells, 72 h, stronger effect = higher value
# [3] = kinase inhibitors against Plasmodium liver-stage infection, cell-based, known kinase inhibitor set, luminescence, hepatoma host viability (AID 624392; call rule not given here;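 further: infected cells incubated roughly two days before readout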); conditions: Plasmodium liver stage in hepatoma cells, luciferase luminescence, concentration not given here; liver cell % of control: measured here: host liver cell viability; parasite % of control: stronger effect = lower value
# [4] = modulators of glucocorticoid suppression of NF-kB, cell-based, luciferase, IL-1B stimulus, dexamethasone (AID 624486; call rule not given here;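 on percent of negative control (+Dex): 100% = mean signal of vehicle control wells on the plate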); conditions: NF-kB luciferase reporter, IL-1B + dexamethasone, luminescence; percent of negative control (+Dex): actives lie on both sides, concentration not given here; z-score: measured here: IL-1B alone, no Dex
# [5] = kinase inhibitors altering Pseudomonas killing of worms, whole organism (AID 651566; call rule not given here;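 further: tested at 14 µM; sign flipped so higher z means a lower ratio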); conditions: C. elegans killed by P. aeruginosa, survival ratio
# [6] = activators of macrophage pro-inflammatory response, cell-based, murine, luminescence (AID 652131; call rule not given here); conditions: murine macrophage pro-inflammatory reporter, stronger effect = higher value
# [7] = ovarian cancer cell viability with rucaparib, profiling panel, oncology-focused library, rucaparib conditional (AID 1508598); conditions: patient-derived ovarian cancer cells, CellTiter-Glo viability, 144 h, stronger effect = lower value
# [8] = MELAS cybrid survival, CellTiter-Glo 48 h, stronger effect = higher value
# [9] = Rieske KO mouse fibroblast survival, CellTiter-Glo 72 h
# [10] = at 0.000305 µM, OCI-C5x cells, with rucaparib 10 µM, 100% = cells with rucaparib alone
# [11] = at 0.000305 µM, OCI-C5x cells, without rucaparib
# [12] = at 0.000305 µM, OCI-P5x cells, with rucaparib 20 µM, 100% = cells with rucaparib alone
# [13] = at 0.000305 µM, OCI-P5x cells, without rucaparib
# [14] = at 0.00122 µM, OCI-C5x cells, with rucaparib 10 µM, 100% = cells with rucaparib alone
# [15] = at 0.00122 µM, OCI-C5x cells, without rucaparib
# [16] = at 0.00122 µM, OCI-P5x cells, with rucaparib 20 µM, 100% = cells with rucaparib alone
# [17] = at 0.00122 µM, OCI-P5x cells, without rucaparib
# [18] = at 0.00488 µM, OCI-C5x cells, with rucaparib 10 µM, 100% = cells with rucaparib alone
# [19] = at 0.00488 µM, OCI-C5x cells, without rucaparib
# [20] = at 0.00488 µM, OCI-P5x cells, with rucaparib 20 µM, 100% = cells with rucaparib alone
# [21] = at 0.00488 µM, OCI-P5x cells, without rucaparib
# [22] = at 0.0195 µM, OCI-C5x cells, with rucaparib 10 µM, 100% = cells with rucaparib alone
# [23] = at 0.0195 µM, OCI-C5x cells, without rucaparib
# [24] = at 0.0195 µM, OCI-P5x cells, with rucaparib 20 µM, 100% = cells with rucaparib alone
# [25] = at 0.0195 µM, OCI-P5x cells, without rucaparib
# [26] = at 0.0781 µM, OCI-C5x cells, with rucaparib 10 µM, 100% = cells with rucaparib alone
# [27] = at 0.0781 µM, OCI-C5x cells, without rucaparib
# [28] = at 0.0781 µM, OCI-P5x cells, with rucaparib 20 µM, 100% = cells with rucaparib alone
# [29] = at 0.0781 µM, OCI-P5x cells, without rucaparib
# [30] = at 0.313 µM, OCI-C5x cells, with rucaparib 10 µM, 100% = cells with rucaparib alone
# [31] = at 0.313 µM, OCI-C5x cells, without rucaparib
# [32] = at 0.313 µM, OCI-P5x cells, with rucaparib 20 µM, 100% = cells with rucaparib alone
# [33] = at 0.313 µM, OCI-P5x cells, without rucaparib
# [34] = at 1.25 µM, OCI-C5x cells, with rucaparib 10 µM, 100% = cells with rucaparib alone
# [35] = at 1.25 µM, OCI-C5x cells, without rucaparib
# [36] = at 1.25 µM, OCI-P5x cells, with rucaparib 20 µM, 100% = cells with rucaparib alone
# [37] = at 1.25 µM, OCI-P5x cells, without rucaparib
# [38] = at 5 µM, OCI-C5x cells, with rucaparib 10 µM, 100% = cells with rucaparib alone
# [39] = at 5 µM, OCI-C5x cells, without rucaparib
# [40] = at 5 µM, OCI-P5x cells, with rucaparib 20 µM, 100% = cells with rucaparib alone
# [41] = at 5 µM, OCI-P5x cells, without rucaparib
smiles,measurement,setting,value
Cc1ccc(-c2cc(C(=O)N3CCC[C@H]3CO)cc(S(=O)(=O)N3CCOCC3)c2)s1,z-score,[1]; [8],-0.348 (inactive)
same,z-score,[1]; [9],1.18
same,z-score,[2],-0.415 (inactive)
NC(=O)c1sc(-n2cnc3ccccc32)cc1OCc1ccccc1Br,liver cell % of control,[3],77.6%
same,parasite % of control,[3],256% (inactive)
same,percent of negative control (+Dex),[4],101% (inactive)
same,z-score,[4],0.185
same,z-score,[5],-0.075 (inactive)
same,z-score,[6],0.164 (inactive)
same,z-score,[1]; [8],-0.754 (inactive)
same,z-score,[1]; [9],-0.437
O=C(Nc1ccc(Oc2ccc3nc(NC(=O)c4ccco4)[nH]c3c2)cc1)Nc1cc(C(F)(F)F)ccc1F,liver cell % of control,[3],140%
same,parasite % of control,[3],37.4% (inactive)
same,percent of negative control (+Dex),[4],81.5% (inactive)
same,z-score,[4],-2.38
same,z-score,[5],-0.605 (inactive)
same,z-score,[6],-0.544 (inactive)
same,z-score,[1]; [8],-1.24
same,z-score,[1]; [9],6.9
O=C(/C=C/c1ccc2ccccc2n1)c1ccncc1,viability,[7]; [10],108% (inactive)
same,viability,[7]; [11],116% (inactive)
same,viability,[7]; [12],96% (active)
same,viability,[7]; [13],84.9% (active)
same,viability,[7]; [14],121% (inactive)
same,viability,[7]; [15],120% (inactive)
same,viability,[7]; [16],99.6% (active)
same,viability,[7]; [17],91.2% (active)
same,viability,[7]; [18],119% (inactive)
same,viability,[7]; [19],119% (inactive)
same,viability,[7]; [20],70.3% (active)
same,viability,[7]; [21],17.7% (active)
same,viability,[7]; [22],122% (inactive)
same,viability,[7]; [23],130% (inactive)
same,viability,[7]; [24],56.8% (active)
same,viability,[7]; [25],13.9% (active)
same,viability,[7]; [26],119% (inactive)
same,viability,[7]; [27],116% (inactive)
same,viability,[7]; [28],51.3% (active)
same,viability,[7]; [29],15.5% (active)
same,viability,[7]; [30],120% (inactive)
same,viability,[7]; [31],112% (inactive)
same,viability,[7]; [32],54.4% (active)
same,viability,[7]; [33],13.6% (active)
same,viability,[7]; [34],113% (inactive)
same,viability,[7]; [35],124% (inactive)
same,viability,[7]; [36],34.2% (active)
same,viability,[7]; [37],111% (inactive)
same,viability,[7]; [38],3.77% (active)
same,viability,[7]; [39],128% (inactive)
same,viability,[7]; [40],16.9% (active)
same,viability,[7]; [41],109% (inactive)
CCC1=CC2CN(C1)Cc1c([nH]c3ccccc13)[C@@](C(=O)OC)(c1cc3c(cc1OC)N(C)[C@H]1[C@@](O)(C(=O)OC)[C@H](OC(C)=O)[C@]4(CC)C=CCN5CC[C@@]31[C@H]54)C2 (stereo partly specified),viability,[7]; [10],110% (inactive)
same,viability,[7]; [11],106% (inactive)
same,viability,[7]; [12],1.99% (active)
same,viability,[7]; [13],2.91% (active)
same,viability,[7]; [14],94.4% (active)
same,viability,[7]; [15],70.1% (active)
same,viability,[7]; [16],1.29% (active)
same,viability,[7]; [17],1.02% (active)
same,viability,[7]; [18],50.6% (active)
same,viability,[7]; [19],43.8% (active)
same,viability,[7]; [20],52.9% (active)
same,viability,[7]; [21],20.3% (active)
same,viability,[7]; [22],39.2% (active)
same,viability,[7]; [23],33.7% (active)
same,viability,[7]; [24],50.5% (active)
same,viability,[7]; [25],16.3% (active)
same,viability,[7]; [26],40.3% (active)
same,viability,[7]; [27],22.9% (active)
same,viability,[7]; [28],49.1% (active)
same,viability,[7]; [29],13.6% (active)
same,viability,[7]; [30],33.8% (active)
same,viability,[7]; [31],23.8% (active)
same,viability,[7]; [32],46.6% (active)
same,viability,[7]; [33],12.6% (active)
same,viability,[7]; [34],39.7% (active)
same,viability,[7]; [35],21.7% (active)
same,viability,[7]; [36],45.2% (active)
same,viability,[7]; [37],11.4% (active)
same,viability,[7]; [38],36.1% (active)
same,viability,[7]; [39],22.2% (active)
same,viability,[7]; [40],41.7% (active)
same,viability,[7]; [41],8.33% (active)
CN1CCN(S(=O)(=O)c2cc(C(=O)NCC3CCCO3)cc(-c3ccccc3)c2)CC1 (stereo unspecified),z-score,[1]; [8],0.139 (inactive)
same,z-score,[1]; [9],0.37
same,z-score,[2],-0.515 (inactive)
CO[C@H]1C[C@H]2CC[C@@H](C)[C@@](O)(O2)C(=O)C(=O)N2CCCC[C@H]2C(=O)O[C@H]([C@H](C)C[C@@H]2CC[C@H](OC(=O)C(C)(CO)CO)[C@H](OC)C2)CC(=O)[C@H](C)/C=C(\C)[C@@H](O)[C@@H](OC)C(=O)[C@H](C)C[C@H](C)/C=C/C=C/C=C/1C,viability,[7]; [10],93.5% (active)
same,viability,[7]; [11],93.2% (active)
same,viability,[7]; [12],85% (active)
same,viability,[7]; [13],85% (active)
same,viability,[7]; [14],97% (active)
same,viability,[7]; [15],95.7% (active)
same,viability,[7]; [16],77.3% (active)
same,viability,[7]; [17],69.5% (active)
same,viability,[7]; [18],88.7% (active)
same,viability,[7]; [19],91.6% (active)
same,viability,[7]; [20],71.8% (active)
same,viability,[7]; [21],56.9% (active)
same,viability,[7]; [22],93.2% (active)
same,viability,[7]; [23],88.2% (active)
same,viability,[7]; [24],71% (active)
same,viability,[7]; [25],58.4% (active)
same,viability,[7]; [26],93.3% (active)
same,viability,[7]; [27],84.7% (active)
same,viability,[7]; [28],70.8% (active)
same,viability,[7]; [29],56.6% (active)
same,viability,[7]; [30],96.4% (active)
same,viability,[7]; [31],87.6% (active)
same,viability,[7]; [32],71.6% (active)
same,viability,[7]; [33],57.7% (active)
same,viability,[7]; [34],100% (inactive)
same,viability,[7]; [35],95.8% (active)
same,viability,[7]; [36],77% (active)
same,viability,[7]; [37],55.6% (active)
same,viability,[7]; [38],93.4% (active)
same,viability,[7]; [39],88% (active)
same,viability,[7]; [40],59.8% (active)
same,viability,[7]; [41],54.1% (active)
NC(=O)c1cccc(Nc2nccc(Nc3cccc4[nH]ncc34)n2)c1,liver cell % of control,[3],75%
same,parasite % of control,[3],429% (inactive)
same,percent of negative control (+Dex),[4],95.5% (inactive)
same,z-score,[4],0.725
same,z-score,[5],-0.905 (inactive)
same,z-score,[6],1.14 (inactive)
same,z-score,[1]; [8],0.00705 (inactive)
same,z-score,[1]; [9],-0.0979
